Experimental data reported in PubChem BioAssay AID687016 (The Scripps Research Institute Molecular Screening Center, 2013).
“And” between values parts separate entries of the source, which are not always exact repeats. Equal entries are not always repeated. Among all 370,000 compounds or so, about 2,800 (0.76%) were called active. Cut-off read from the data, not from the text of the source: active = inhibition above about 21%; inactive = the rest. Many of the other results were omitted from the sample, so actives are more common in it than they were. A structure can be active in one record and inactive in another.

The compounds below were run against E3 ubiquitin-protein ligase UHRF1 (Homo sapiens) (UniProt Q96T88) (assay: blockers of UHRF1 binding to methyl-oligo – biochemical, TR-FRET, human UHRF1, single concentration, counter-screen for MBD2 inhibitor project, primary screen (AID 687016;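 note: UHRF1 SRA domain binding a hemimethylated CpG hairpin DNA probe; 0% = median of test compound wells and 100% = reference inhibitor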)). Conditions: UHRF1 binding to methylated oligo, at 4.4 µM, stronger effect = higher value.
Chain of E3 ubiquitin-protein ligase UHRF1 (Homo sapiens) (Q96T88 whole entry, looked up, the tested form may be a part): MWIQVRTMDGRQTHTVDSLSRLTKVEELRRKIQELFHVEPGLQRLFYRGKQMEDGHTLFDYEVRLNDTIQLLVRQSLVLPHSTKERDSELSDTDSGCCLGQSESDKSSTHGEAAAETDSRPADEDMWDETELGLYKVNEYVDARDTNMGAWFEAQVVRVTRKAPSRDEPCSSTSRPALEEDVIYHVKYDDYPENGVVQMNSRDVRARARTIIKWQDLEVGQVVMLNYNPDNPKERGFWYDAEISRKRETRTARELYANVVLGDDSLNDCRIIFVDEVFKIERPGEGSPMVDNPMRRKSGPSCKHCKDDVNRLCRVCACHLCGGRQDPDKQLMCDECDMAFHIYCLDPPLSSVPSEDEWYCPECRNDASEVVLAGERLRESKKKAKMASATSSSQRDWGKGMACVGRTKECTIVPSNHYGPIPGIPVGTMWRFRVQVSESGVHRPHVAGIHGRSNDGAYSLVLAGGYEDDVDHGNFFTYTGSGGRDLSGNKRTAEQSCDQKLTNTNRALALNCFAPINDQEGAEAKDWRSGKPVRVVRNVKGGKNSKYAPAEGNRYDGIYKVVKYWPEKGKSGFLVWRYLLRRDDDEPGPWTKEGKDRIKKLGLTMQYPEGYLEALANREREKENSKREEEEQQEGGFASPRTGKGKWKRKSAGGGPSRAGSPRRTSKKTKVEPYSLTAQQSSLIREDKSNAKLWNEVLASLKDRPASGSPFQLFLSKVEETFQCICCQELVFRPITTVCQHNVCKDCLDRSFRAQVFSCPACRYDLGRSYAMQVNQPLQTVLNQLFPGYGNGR
In the case of `O=C(NCc1cccs1)C1CCN(S(=O)(=O)c2ccccc2[N+](=O)[O-])CC1`, the inhibition is reported as 4.97% (inactive).
For `COc1ccc(NS(=O)(=O)c2ccc(C)c(C(=O)NCC(c3cccs3)N3CCOCC3)c2)cc1` (centres undefined), the inhibition was 3.98% (inactive).
For `CCc1nc2ccccc2n(CCOCCOCCn2c(=O)c(CC)nc3ccccc32)c1=O`, the inhibition was 0.72% (inactive).
With `O=C(OC12CCCN(C1)/C(=C/c1cccnc1)C2)C1CCCC1` (centres undefined) the inhibition was -1.46% (inactive).
For `COC(=O)[C@]12C[C@H](CC(=O)N3CCOCC3)C(=O)N(Cc3ccc(Cl)cc3Cl)C1=C[C@H](COCc1ccccc1)O[C@@H]2C`, the inhibition was 0.29% (inactive).
With `O=C1CC[C@@]23CCCN2C(=O)CCC[C@H]3[C@H]1Cc1ccccc1` the inhibition was 0.21% (inactive).
For `Cc1cc(C(F)(F)F)c(C#N)c(SCC(=O)NC2CC2)n1`, the inhibition was 25.8% (active).
In the case of `COC(=O)[C@]12C[C@H](CC(=O)NCCCN3CCCC3=O)C(=O)N(CCc3ccc(OC)c(OC)c3)C1=C[C@H](COCc1ccccc1)O[C@@H]2C`, the inhibition is reported as -1.34% (inactive).
In the case of `COc1ccc(-c2cc(-c3nnc(SCc4ccc([N+](=O)[O-])cc4)n3N)[nH]n2)cc1`, the inhibition is reported as -1.01% (inactive).
In the case of `O=C(NCCC1=CCCCC1)C1CCN(S(=O)(=O)c2ccc(Cl)s2)CC1`, the inhibition is reported as -0.71% (inactive).
`COc1ccc2[nH]c3c(C)c4cc[n+](C)cc4c(C)c3c2c1` was tested, and the inhibition was 92.9% (active).
`Cc1ccc(C(=O)Cn2cccn2)cc1` was tested, and the inhibition was 5.04% (inactive).
In the case of `Nn1c(SCC(=O)Nc2cccc3ccccc23)nnc1-c1cc(-c2ccc(F)cc2)n[nH]1`, the inhibition is reported as -1.05% (inactive).
For `CN(C)CCNC(=O)c1ccc(Cl)c2cc3ccccc3nc12`, the inhibition was 30.7% (active).
In the case of `C#CCN([C@H](C(=O)OC)C(C)CC)S(=O)(=O)c1ccccc1Br` (some centres undefined), the inhibition is reported as -1.76% (inactive).
With `COc1ccc(C(=O)N2CCC(C(=O)Nc3cccc(C)c3)CC2)cc1OC` the inhibition was -2.09% (inactive).
`Cc1ccc(C(=O)O)cc1-c1ccc(/C=C2\SC(=O)N(CC(=O)Nc3ccc4c(c3)OCO4)C2=O)o1` was tested, and the inhibition was 12.9% (inactive).
`O=C(CSc1nnc(-c2cccc(Cl)c2)n1Cc1ccco1)Nc1ccc(OCc2ccccc2)cc1` was tested, and the inhibition was -1.67% (inactive).
`CC1(C)Cc2c(C#N)c(SCc3nc4ccccc4[nH]3)nc(N3CCOCC3)c2CO1` was tested, and the inhibition was 25.8% (active).
With `O=C(OCC#CCSc1nnc(-c2ccco2)o1)c1ccc(F)cc1` the inhibition was -3.52% (inactive).
With `Cn1c(=O)c2c(ncn2CC(=O)N2CCN(c3ccccc3)CC2)n(C)c1=O` the inhibition was -2.46% (inactive).
`O=C(CSc1nnc(-c2ccccc2)n1Cc1ccco1)Nc1ccccc1-c1ccccc1` was tested, and the inhibition was -1.14% (inactive).
`Cc1cc(Br)cn2c(Cc3ccccc3C(F)(F)F)c(C3CCCCC3)nc12` was tested, and the inhibition was 11.3% (inactive).
In the case of `O=C(CCS(=O)(=O)c1ccc(Br)cc1)NCCc1ccc(Cl)cc1`, the inhibition is reported as 0.15% (inactive).
For `CCN(CC)C(=O)CC[C@H]1CC[C@]2(CCCN(Cc3ccc(Cl)cc3)C2)O1`, the inhibition was -2.85% (inactive).
In the case of `COc1ccnc(C(=O)N2CCC(Oc3cccnc3)CC2)c1`, the inhibition is reported as -0.76% (inactive).
For `CN(C(=O)COC(=O)c1cc(=O)[nH]c2ccccc12)C1CCCCC1`, the inhibition was -1.98% (inactive).
In the case of `CC(C)CC(COCc1ccc(Cl)cc1)N1CCN(C(=O)c2ccc(C(F)(F)F)cc2)CCC1=O` (centres undefined), the inhibition is reported as 10.1% (inactive).
`CNS(=O)(=O)c1cccc(C(=O)NC2CCCc3ccccc32)c1` (centres undefined) was tested, and the inhibition was -0.54% (inactive).
For `Cc1ccccc1CS(=O)(=O)Cc1ccc(C(=O)Nc2ccc(Cl)cc2)o1`, the inhibition was 0.04% (inactive).
With `Oc1ccc(N2CCN(C(=S)NCc3ccccc3)CC2)cc1` the inhibition was 40.4% (active).
`Cc1cc(C)cc(OCC(=O)NCc2cc(C)nc3ccccc23)c1` was tested, and the inhibition was 37.5% (active).
With `Cc1ccc(-n2c(COc3ccccc3)nnc2SCC(=O)Nc2ccc3c(c2)OCCO3)cc1` the inhibition was 1.6% (inactive).
With `CC(CCN1CCC(C(O)(c2ccccc2)c2ccccc2)CC1)Oc1ccc(Cl)cc1` (centres undefined) the inhibition was 1.4% (inactive).
In the case of `COC(=O)[C@]12C[C@H](CC(=O)NCCC(C)C)C(=O)N(CCc3ccc(OC)c(OC)c3)C1=C[C@H](C(C)(C)C)O[C@@H]2C`, the inhibition is reported as 34.2% (active).
`Cc1cccc(N2CCN(Cc3c(C)n(C)n(-c4ccccc4)c3=O)CC2)c1C` was tested, and the inhibition was -0.95% (inactive).
For `CCCCOc1ccc(C(=O)NCc2ccco2)cc1`, the inhibition was 25% (active).
`C=CC1=C(C(=O)O)N2C(=O)[C@@H](NC(=O)/C(=N\OCC(=O)O)c3csc(N)n3)[C@H]2SC1` was tested, and the inhibition was 77.4% (active).
For `COc1cc(/C=C/C(=O)n2cnc3ccccc32)cc(OC)c1OC`, the inhibition was 1.6% (inactive).
In the case of `Cc1ccc(Cn2cc(CN3[C@@H](C)COc4cc(Br)ccc4S3(=O)=O)nn2)cc1`, the inhibition is reported as -1.6% (inactive).
For `Cc1ccnc(-n2sc3ccccc3c2=O)n1`, the inhibition was 21.5% (active).
In the case of `CCC(=O)OCCCN1C(=O)CCC12CCC(c1ccccc1)CC2` (centres undefined), the inhibition is reported as -3.69% (inactive).
With `CN(C(N)=NC(=O)/C=C/c1ccccc1)C(C#Cc1ccccc1)Cc1ccccc1` (centres undefined) the inhibition was -1.59% (inactive).
For `COc1ccc(NC2CCCN(C(=O)c3ccncc3)C2)cc1` (centres undefined), the inhibition was -3.03% (inactive).
With `COc1cccc(N2CCN(CC(=O)N(C)Cc3ccc(F)cc3)CC2)c1` the inhibition was -0.26% (inactive).
For `Nc1ncnc2c1ncn2C1OC(CO)CC1O` (centres undefined), the inhibition was 60.9% (active).
With `O=C(NCC(c1cccs1)N1CCOCC1)c1cc(Cl)ccc1[N+](=O)[O-]` (centres undefined) the inhibition was 29.1% (active).
For `CO/N=C(\C(=O)N[C@@H]1C(=O)N2C(C(=O)O)=C(COC(C)=O)CS[C@H]12)c1csc(N)n1` (stereo in doubt), the inhibition was 9.54% (inactive) and 0.92% (inactive) and 27.5% (active).
For `CCOc1cc(N2CCOCC2)c(OCC)cc1NC(=O)c1cc(C)nc2ccccc12`, the inhibition was 23.5% (active).
With `COC(=O)[C@H](C(C)C)N1CCc2nnn(Cc3ccc(C)cc3)c2-c2ccccc2S1(=O)=O` the inhibition was -0.67% (inactive).
`Cc1ccc(-c2nc(C3CCCN(S(=O)(=O)c4ccc(Br)s4)C3)no2)cc1` (centres undefined) was tested, and the inhibition was 1.59% (inactive).
With `C#CCCN([C@H](C(=O)OC)C(C)C)S(=O)(=O)c1ccc(F)cc1Br` the inhibition was -0.78% (inactive).
For `CCOC(=O)N1CCN(C(=O)C[C@@H]2C(=O)N(CCc3ccc(Cl)cc3)C3=CCCC[C@]32C(=O)OCC)CC1`, the inhibition was -0.31% (inactive).
`CCOC(=O)[C@]12CCCC3=C1N(CCC3)C(=O)[C@@H](CC(=O)NCC13CC4CC(CC(C4)C1)C3)C2` was tested, and the inhibition was -0.2% (inactive).
